Inconclusive results are not listed. Active and inactive are the calls of the source. Calls follow the shape of the dose curve; as a rule, active = well fitted curve in the direction sought with a large enough effect; inconclusive = small, poorly fitted or top-dose-only effect, or another doubt; inactive = no such curve, though single readings can be large; an effect the other way counts as inactive or inconclusive.
Tests used:
CRL-7250 = normal cell line; assay: Cytotoxic Profiling of Annotated Libraries Using Quantitative High-Throughput Screening (AID 1296008); details: Five cell lines viability, CellTiter-Glo ATP luminescence, 48-72 h; max response: stronger effect = lower value; also: nearly all actives have a fitted effect of over 60% in size; as to max response: % is scaled to controls: 0 for no effect and ±100 for the full control effect
Procedure, shortened: (§1)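 Compounds were pin-transferred onto cells and incubated 48 or 72 hr at 37 degree Celsius, 95% humidity. CellTiter-Glo was added, plates sat 10 min at room temperature, then ATP-coupled luminescence was imaged as the viability read-out.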

HEK293 = assay: as above; details: Five cell lines viability, CellTiter-Glo ATP luminescence, 48-72 h; max response: stronger effect = lower value
Procedure, shortened: as §1

HaCat = assay: as above; details: Five cell lines viability, CellTiter-Glo ATP luminescence, 48-72 h; max response: stronger effect = lower value
Procedure, shortened: as §1

KB-3-1 = assay: as above; details: Five cell lines viability, CellTiter-Glo ATP luminescence, 48-72 h; max response: stronger effect = lower value
Procedure, shortened: as §1

NIH3T3 [1] = assay: as above; details: Five cell lines viability, CellTiter-Glo ATP luminescence, 48-72 h; max response: stronger effect = lower value
Procedure, shortened: as §1

NIH3T3 [2] = assay: qHTS assay to identify novel small-molecules to repurpose for Merkel cell carcinoma treatment (AID 1296009); details: MCC and control cell lines, CellTiter-Glo viability, 72 h; at 44.8 µM (top of the series) unless noted; also: nearly all actives have a fitted effect of over 60% in size
Procedure, shortened: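 Viability readout: ATP luminescence (CellTiter-Glo) after 72 hr drug exposure at 37 degree celsius. Dose-response format was 8 points for NPC and 11 points for MIPE; data normalized to in-plate controls.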

C33A = assay: Primary qHTS to identify gynecologic anti-cancer compounds using libraries of approved drugs and bioactive compounds (AID 1345084); details: Gynecologic cancer cell panel viability, ATPlite luminescence, 48 h; series mostly up to 57.5 µM; also: % is scaled to controls: 0 for no effect and ±100 for the full control effect; nearly all actives have a fitted effect of over 55% in size
Procedure, shortened: (§2)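 Cytotoxicity screen measuring ATP content by luciferase luminescence. Each compound is applied at five concentrations for 48 h at 37 C with 5% CO2.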

CAOV3 = assay: as above; details: Gynecologic cancer cell panel viability, ATPlite luminescence, 48 h; series mostly up to 57.5 µM
Procedure, shortened: as §2

CASKI = assay: as above; details: Gynecologic cancer cell panel viability, ATPlite luminescence, 48 h; series mostly up to 57.5 µM
Procedure, shortened: as §2

Es-2 = assay: as above; details: Gynecologic cancer cell panel viability, ATPlite luminescence, 48 h; series mostly up to 57.5 µM
Procedure, shortened: as §2

HeLa = assay: as above; details: Gynecologic cancer cell panel viability, ATPlite luminescence, 48 h; series mostly up to 57.5 µM
Procedure, shortened: as §2

Hek293T = assay: as above; details: Gynecologic cancer cell panel viability, ATPlite luminescence, 48 h, control line for the selectivity index; series mostly up to 57.5 µM
Procedure, shortened: as §2

JEG-3 = assay: as above; details: Gynecologic cancer cell panel viability, ATPlite luminescence, 48 h; series mostly up to 57.5 µM
Procedure, shortened: as §2

O=C(COCC(=O)N1CCN(C(c2ccccc2)c2ccccc2)CC1)Nc1ccc(Cl)cc1C(=O)O
inactive: max response (CRL-7250) -11.2% | max response (HEK293) 4.17% | max response (HaCat) -6.79% | outcome (KB-3-1) | outcome (NIH3T3 [1]) | outcome (NIH3T3 [2]) | Potency (C33A) | Potency (CAOV3) | outcome (CASKI) | Potency (Es-2) | Potency (HeLa) | Potency (Hek293T) | Potency (JEG-3)

CC1=CCC2C(C)(C)CCCC2(C)C1CC12OC1C(O)C(CO)=CC2O (centres undefined)
inactive: max response (CRL-7250) 3.52% | max response (HEK293) -6.22% | max response (HaCat) -4.23% | max response (KB-3-1) 9.42% | outcome (NIH3T3 [1]) | outcome (NIH3T3 [2]) | Potency (C33A) | Potency (CAOV3) | outcome (CASKI) | Potency (Es-2) | Potency (HeLa) | Potency (Hek293T) | Potency (JEG-3)

COc1ccc(C2C(C(=O)O)C(C(=O)O)C2c2ccc(OC)cc2O[C@@H]2O[C@H](CO)[C@@H](O)[C@H](O)[C@H]2O)c(O[C@@H]2O[C@H](CO)[C@@H](O)[C@H](O)[C@H]2O)c1 (some centres undefined)
inactive: max response (CRL-7250) -9.53% | max response (HEK293) -17.5% | max response (HaCat) 0.767% | max response (KB-3-1) -1.86% | outcome (NIH3T3 [1]) | outcome (NIH3T3 [2]) inactive [at 17.4 µM] | Potency (C33A) | Potency (CAOV3) | outcome (CASKI) | Potency (Es-2) | Potency (HeLa) | Potency (Hek293T) | Potency (JEG-3)

CO[C@@H]1[C@]2(O)C(=O)N3/C=C\C(C)(C)c4[nH]c5ccccc5c4/C=C\3C(=O)N2[C@]23[C@H](CO)C(C)(C)N2c2ccccc2[C@]13O
inactive: max response (CRL-7250) 1.93% | max response (HEK293) 0.736% | max response (HaCat) -14.4% | max response (KB-3-1) 7.79% | outcome (NIH3T3 [1]) | outcome (NIH3T3 [2]) inactive [at 17.4 µM] | Potency (C33A) | Potency (CAOV3) | outcome (CASKI) | Potency (Es-2) | Potency (HeLa) | Potency (Hek293T) | Potency (JEG-3)

CCC/C=C1\OC(=O)C2=C1CCC(O)C2O (centres undefined)
inactive: outcome (CRL-7250) | max response (HEK293) 1.42% | max response (HaCat) 3.9% | max response (KB-3-1) 0.969% | outcome (NIH3T3 [1]) | outcome (NIH3T3 [2]) | Potency (C33A) | Potency (CAOV3) | outcome (CASKI) | Potency (Es-2) | Potency (HeLa) | Potency (Hek293T) | Potency (JEG-3)

N#Cc1ccc(C2CCCc3cncn32)cc1 (centres undefined)
inactive: max response (CRL-7250) -28.9% | max response (HEK293) -80.6% | max response (HaCat) 3.15% | outcome (KB-3-1) | outcome (NIH3T3 [1]) | outcome (NIH3T3 [2]) inactive [at 17.4 µM] | Potency (C33A) | Potency (CAOV3) | outcome (CASKI) | Potency (Hek293T) | Potency (JEG-3)

O=C(Cc1ccc(Cl)cc1)Nc1cnccc1C(=O)O
inactive: outcome (CRL-7250) | max response (HEK293) 4.18% | max response (HaCat) -20.9% | max response (KB-3-1) 1.29% | outcome (NIH3T3 [1]) | outcome (NIH3T3 [2]) | Potency (CAOV3) | outcome (CASKI) | Potency (Es-2) | Potency (HeLa) | Potency (Hek293T) | Potency (JEG-3)

CC(C(=O)Nc1cc(C#N)ccc1CCCC(=O)O)c1ccc(F)c2ccccc12 (centres undefined)
inactive: max response (CRL-7250) -4.54% | max response (HEK293) -6.85% | max response (HaCat) -4.32% | max response (KB-3-1) 5.51% | outcome (NIH3T3 [1]) | Potency (C33A) | Potency (CAOV3) | outcome (CASKI) | Potency (Es-2) | Potency (HeLa) | Potency (Hek293T) | Potency (JEG-3)

CC1(C)CC[C@]2(C(=O)O[C@@H]3O[C@H](CO[C@@H]4O[C@H](CO)[C@@H](O)[C@H](O)[C@H]4O)[C@@H](O)[C@H](O[C@@H]4O[C@H](CO)[C@@H](O)[C@H](O)[C@H]4O)[C@H]3O)[C@H](O)C[C@]3(C)C(=CCC4[C@@]5(C)CC[C@H](O[C@@H]6OC[C@@H](O)[C@H](O)[C@H]6O)[C@@](C)(C(=O)O)C5CC[C@]43C)[C@@H]2C1 (some centres undefined)
inactive: max response (CRL-7250) -2.05% | max response (HEK293) -13.5% | max response (HaCat) -5.99% | max response (KB-3-1) 2.29% | outcome (NIH3T3 [1]) | outcome (NIH3T3 [2]) inactive [at 9.27 µM] | activity change, negative = cytotoxicity (C33A) -4.53% [at 11.6 µM] | activity change, negative = cytotoxicity (CASKI) 0.848% [at 11.6 µM] | activity change, negative = cytotoxicity (Es-2) 1.6% [at 11.6 µM] | activity change, negative = cytotoxicity (HeLa) 2.79% [at 11.6 µM] | activity change, negative = cytotoxicity (Hek293T) 10.6% [at 11.6 µM] | activity change, negative = cytotoxicity (JEG-3) -3% [at 11.6 µM]

Cc1ccccc1N1CCN(S(=O)(=O)C[C@]23CC[C@H](C[C@@H]2NC(=O)[C@@H](N)CCS(C)(=O)=O)C3(C)C)CC1
inactive: max response (CRL-7250) 1.21% | max response (HEK293) 4.97% | max response (HaCat) 0.627% | max response (KB-3-1) 5.94% | outcome (NIH3T3 [1]) | Potency (C33A) | outcome (CASKI) | Potency (Es-2) | Potency (HeLa) | Potency (Hek293T) | Potency (JEG-3)

CC1=CC[C@@]2(C)CC[C@@](O)(C(C)C)[C@@H]2[C@@H](O)C1
inactive: max response (CRL-7250) 2.53% | max response (HEK293) 0.0265% | max response (HaCat) 1.77% | outcome (KB-3-1) | outcome (NIH3T3 [1]) | Potency (C33A) | Potency (CAOV3) | outcome (CASKI) | Potency (Es-2) | Potency (HeLa) | Potency (Hek293T) | Potency (JEG-3)

O=C(OC[C@H]1O[C@@H](Oc2ccccc2COC(=O)C2(O)C=CCCC2O)[C@H](O)[C@@H](O)[C@@H]1O)c1ccccc1 (some centres undefined)
inactive: outcome (CRL-7250) | max response (HEK293) -3.05% | max response (HaCat) 3.77% | max response (KB-3-1) 1.49% | outcome (NIH3T3 [1]) | Potency (C33A) | Potency (CAOV3) | outcome (CASKI) | Potency (Es-2) | Potency (HeLa) | Potency (Hek293T) | Potency (JEG-3)

C/C=C(\C)C(=O)OC[C@H]1O[C@@H](O[C@H]2[C@@H](O[C@H]3O[C@H](COC(=O)/C(C)=C/C)[C@@H](O)[C@H](O)[C@H]3O[C@@H]3O[C@H](CO)[C@@H](O)[C@H](OC(=O)/C(C)=C/C)[C@H]3O)O[C@H](COC(=O)/C(C)=C/C)[C@@H](O)[C@@H]2O)[C@H](O)[C@@H](O)[C@@H]1O
inactive: max response (CRL-7250) -2.42% | max response (HEK293) -5.26% | max response (HaCat) 2.69% | outcome (KB-3-1) | outcome (NIH3T3 [1]) | outcome (NIH3T3 [2]) inactive [at 9.27 µM] | activity change, negative = cytotoxicity (C33A) 12.3% [at 11.6 µM] | activity change, negative = cytotoxicity (CASKI) -1.71% [at 11.6 µM] | activity change, negative = cytotoxicity (Es-2) 4.24% [at 11.6 µM] | activity change, negative = cytotoxicity (HeLa) -5.55% [at 11.6 µM] | activity change, negative = cytotoxicity (Hek293T) 8.78% [at 11.6 µM] | activity change, negative = cytotoxicity (JEG-3) 2.17% [at 11.6 µM]
